Here are results for eight compounds from PubChem BioAssay (NCI).

Common to all, as to test: NCI-60 one-dose screen, 48 h (100 = growth as untreated, 0 = no growth, -100 = all killed)
What all share (conditions): 10 µM unless noted

Assay [1] relates to NCI-H23 lung.
Assay [2] concerns NCI-H226 lung.
The subject of assay [3] is NCI-H322M lung.
For assay [4], the system named is HOP-62 NSCLC.
Assay [5] relates to NCI-H460 lung.
Assay [6] concerns HOP-92 NSCLC.
For assay [7], the system named is NCI-H522 lung.
The subject of assay [8] is A549/ATCC NSCLC.
Assay [9] has as its system 786-0 renal.
Assay [10] concerns COLO 205 colon.
The test system of assay [11] is DU-145 prostate.
The test system of assay [12] is K-562 leukemia.
Assay [13] concerns MALME-3M melanoma.
Assay [14] concerns MDA-MB-231 breast.
The test system of assay [15] is RXF 393 renal.
For assay [16], the system named is SF-268 CNS.
The test system of assay [17] is SF-295 CNS.
In assay [18] the test system is SF-539 CNS.
In assay [19] the test system is UACC-257 melanoma.
Assay [20] has as its system M14 melanoma.

The panel holds about 83,000 compounds, 20% with a hit somewhere; the sample as a whole holds those more often.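 Negative percent growth values reflect cell death: -40 means 40% of the cells present at the start died, and -100 means all died.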 Unmarked numbers belong to inactive results. The source made the active and inactive calls. How the source made its calls: active means growth percent below 10; inactive means the rest.

As for `COc1ccc(C2N(c3cc(OC)c(OC)c(OC)c3)C(=O)C2(F)F)cc1F` (stereo not given), the growth is 37.9% in assay [1]; 75.5% in [2]; 91.2% in assay [3]; 38.4% in assay [4]; 27.2% in assay [5]; 60.8% in [6]. For the same compound, the growth in assay [7] was 17.5%; in [8], 48.6%; in [9], 75.3%; in assay [10], 16.3%; in [11] it was 25.2%; in [12] it was 10.5%. The growth is 64.1% in [13]; 54% in assay [14]; 49.4% in assay [15]; 52.9% in assay [16]; 48.3% in assay [17]; 21.6% in assay [18]. Besides, the values for the growth in [19] and in assay [20] were 50% and 24.2%, respectively.

Regarding `COc1ccc(C(=O)c2cc(OC)c(OC)c(OC)c2)cc1OC(=O)CCl`, the growth was 24% in assay [1]; 109% in assay [2]; 44.5% in assay [3]; 22% in assay [4]; 8.25% (active) in assay [5]; 52.9% in assay [6]. For the same compound, the growth in assay [7] is -12.4% (active); in assay [8] it was 23%; in [9], 28.7%; in assay [10] it was 16.4%; in assay [11] it was 5.3% (active); in assay [12], 13.3%. The growth is 71% in assay [13]; 34.4% in assay [14]; 56.6% in [15]; 37.3% in assay [16]; 17.3% in [17]; 1.91% (active) in assay [18]. Besides, the growth in assay [19] is 48.9%; in assay [20], 5.59% (active).

Consider `O=C(CCc1nnco1)c1nc2ccc([N+](=O)[O-])cc2[nH]1`, for which the growth in assay [1] is 86.3%; in assay [2] it was 99.4%; in [3], 99.1%; in [4] it was 113%; in assay [5], 108%; in assay [6] it was 119%. For the same compound, the growth in [7] was 101%; in assay [8], 100%; in [9], 111%; in assay [10] it was 121%; in assay [11], 107%; in assay [12], 113%. Moreover, the growth in assay [13] is 105%; in assay [14], 90.5%; in assay [15] it was 117%; in assay [16] it was 102%; in assay [17], 102%; in [18] it was 104%. Further, the growth in assay [19] was 112%; in [20], 103%.

Turning to `c1ccc2nc(N3CCOCC3)c(N3CCCCC3)nc2c1`, the growth is 95.6% in [1]; 95.8% in assay [2]; 95.9% in [3]; 94.1% in assay [4]; 105% in [5]; 84.5% in [6]. The growth in assay [7] is 85.3%; in [8], 96.9%; in assay [9] it was 102%; in assay [10], 110%; in assay [11], 111%; in assay [12], 90.5%. For the same compound, the growth in assay [13] is 92.1%; in assay [14], 97%; in assay [15], 98%; in assay [16], 95.2%; in assay [17], 97.2%; in assay [18], 99%. Also, the growth in [19] is 103%; in assay [20] it was 105%.

Consider `CC(=O)O[C@@H]1C[C@]2(C)[C@H]3[C@H](O)C[C@@H]4C5=CC(C)(C)CC[C@]5(C)CC[C@@]4(C)[C@]3(C)CC[C@H]2C(C)(C)[C@H]1O`, for which the growth in assay [1] was 95.7%; in [2], 99.4%; in [3], 118%; in assay [4], 101%; in [5], 102%; in assay [6] it was 115%. Further, the growth in assay [7] was 103%; in [8], 94%; in assay [9], 99.3%; in assay [10], 117%; in assay [11] it was 107%; in [12] it was 108%. The growth in [13] was 107%; in [14], 113%; in [15], 111%; in assay [16] it was 101%; in assay [17], 104%; in assay [18] it was 102%. In addition, the values for the growth in assay [19] and in assay [20] were 110% and 99.3%, respectively.

Turning to `CCOc1ccccc1C(=O)/C=C/c1cc2ccccc2[nH]c1=O`, the growth in assay [1] is -55.2% (active); in assay [2], 8.19% (active); in assay [3], -2.24% (active); in assay [4], -33.5% (active); in assay [5], -4.96% (active); in assay [6], 0.541% (active). Besides, the growth in assay [7] was -38.6% (active); in assay [8], 16.8%; in assay [9], -21.7% (active); in assay [10], -50.8% (active); in [11], -37% (active); in assay [12], 5.07% (active). Also, the growth in assay [13] is -39% (active); in assay [14], -52.8% (active); in assay [15] it was -69.4% (active); in assay [16], -10.8% (active); in assay [17] it was 1.85% (active); in assay [18] it was -29.9% (active). For the same compound, the growth is -9.05% (active) in [19] and -20.4% (active) in assay [20].

Regarding `CS(=O)(=O)O[C@@H]1C(=O)N(c2cc3c4ccccc4ccc3c3ccccc23)[C@H]1c1ccc(F)cn1`, the growth in assay [1] was 49.5%; in assay [2] it was 63.2%; in [3], 67%; in [4] it was 35.2%; in [5], 16.4%; in [6], 57%. Moreover, the growth was -19.9% (active) in assay [7]; 47.1% in assay [8]; 26.2% in assay [9]; 48.4% in [10]; 11.5% in [11]; 10.3% in [12]. In addition, the growth in assay [13] is 74.2%; in [14] it was 50.1%; in assay [15], 18.6%; in assay [16], 43.4%; in assay [17] it was 9.48% (active); in assay [18], 15.7%. Further, the figures for the growth in assay [19] and in [20] were 41.7% and 30.2%, respectively.

In the case of `NS(=O)(=O)c1ccc(N2Cc3cc(Cl)ccc3OC3=C2C(=O)N(CC2CCCCC2)C3=O)cc1`, the growth is -36.5% (active) in assay [1]; -23.5% (active) in [2]; 65.4% in assay [3]; -60.9% (active) in [4]; -55.1% (active) in [5]; -76.6% (active) in [6]. The growth in assay [7] is -68.6% (active); in assay [8], -43.5% (active); in assay [9], -84.7% (active); in [10], -83.2% (active); in [11] it was -94% (active); in [12] it was -38% (active). Further, the growth was -77% (active) in [13]; -74.5% (active) in assay [14]; -89.7% (active) in assay [15]; -83.9% (active) in assay [16]; -19.3% (active) in assay [17]; -99.4% (active) in assay [18]. Also, the growth in assay [19] is -79% (active); in [20], -67.7% (active).
